An excerpt weighted towards active compounds, which were near 2.2% of everything screened.
Cardio protect: protects H9c2 cardiomyocytes from peroxide injury | H2O2 injury protection, ATPLite, 2 h | protection from H2O2 cell death, % at 20 µM | 360,000 compounds, 0.63% hits | AID 588492;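 active = compounds giving at least 50% protection of heart cells from peroxide-induced death in the single-dose screen, raw or plate-pattern-corrected value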;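 also: 0% = DMSO wells with peroxide and 100% = DMSO wells without peroxide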
PLCg1 inh: PLC-gamma1 (human) inhibition, primary screen | purified PLC-gamma1, fluorogenic substrate, fluorescence | inhibition, % at 12.2 µM | 370,000 compounds, 0.84% hits | AID 720700; in the data active = inhibition above about 9.5%
FAS TE block: blocks the thioesterase domain of human fatty acid synthase; 360,000 compounds, 0.67% hits; P49327; inhibition, % at 15 µM; recombinant FAS-TE, OMFH fluorogenic substrate, fluorescence endpoint;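 active = compounds whose normalised, plate-corrected inhibition of enzyme fluorescence in the single-dose primary screen is 50% or more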;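 also: 0% = DMSO with enzyme and 100% = substrate without enzyme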
PLC-beta3 inh: blocks human PLC-beta3 enzyme activity. inhibition, % at 12.2 µM. AID 720704. 370,000 compounds, 0.18% hits. Purified PLC-beta3, fluorogenic substrate, fluorescence; in the data active = inhibition above about 11%;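 also: 0% = median of compound wells on plate and 100% = full blocker control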
* hit, by the source's call; i = inactive; nt = no result given; ! = repeats disagree.

SMILES	Cardio protect	PLCg1 inh	FAS TE block	PLC-beta3 inh
COc1ccccc1CC1(C)C(=O)Nc2ccc(S(=O)(=O)NC3CCCCC3)cc21 (stereo unspecified)	7.4	5.9	6.2	0.8
C[C@H]1[C@@H](OC(=O)NCc2cccs2)CC[C@@]23CCCN2C(=O)CCC[C@@H]13	nt	-1.8	nt	1.6
O=C(O)c1nn(CCOc2ccccc2F)c(=O)c2ccccc12	53.7*	3.0	1.6	-4.0
Cc1cc(NC(=O)c2cccs2)cc(-c2nc3ncccc3o2)c1O	58.5*	-10.7	0.5	-25.2
COc1ccc(OC)c(/C=N/NC(=O)c2cc3c(OC)c(OC)ccc3[nH]2)c1	90.1*	-122.7	8.4	-138.7
O=C(Cn1cc(C(F)(F)F)ccc1=O)N1CCc2ccccc2C1	0.7	-1.3	16.2	-10.0
O=C(O)CCCCCn1c(SCC(=O)c2ccc(O)c(O)c2)nc2ccsc2c1=O	17.3	11.1*	-6.7	2.6
O=C(NCC1COCCO1)C1CCN(S(=O)(=O)c2cccs2)CC1 (stereo unspecified)	nt	0.3	nt	-1.7
Cc1ccc(NC2CCCN(C(=O)CCN3CCCCO3)C2)cc1C (stereo unspecified)	1.8	11.9*	-5.0	2.9
CC(C)c1ccc(NC(=O)C2Cc3c(-c4cccc(C(N)=O)c4)ccnc3O2)cc1 (stereo unspecified)	13.8	5.9	11.1	0.1
COc1ccc(Cl)cc1NC(=O)CN(C)C(=O)CCc1nc2ccccc2c(=O)[nH]1	73.2*	-2.2	-2.5	0.0
O=C(CCc1nc2ccccc2c(=O)[nH]1)NCC(=O)Nc1ccc(F)c(F)c1	59.3*	-4.0	-1.3	-14.9
O=C(CNC(=O)C1CCCCC1)Nc1ccccc1Cl	-2.3	0.7	-8.5	-1.6
COCCc1nc2ccc(C(=O)N(C)Cc3cccc(-n4cccn4)c3)cc2o1	-1.8	-2.2	-0.1	-7.8
C=CCc1cccc(/C=N/NC(=O)c2ccccc2Br)c1O	51.1*	-14.7	38.9	-15.9
Cc1ccccc1CN1[C@@H](C)[C@H](c2ccccc2)Oc2cccc(NCC(C)C)c2S1(=O)=O	nt	3.1	nt	7.4
Oc1cc2c(c(Cl)c1O)CCNCC2c1ccccc1 (stereo unspecified)	68.0*	-1.4	-4.7	0.3
O=C(CSc1nnnn1-c1ccc(F)cc1)c1ccc(O)c(O)c1	54.0*	0.3	-1.2	-3.4
COCCn1c(SCC(=O)Nc2cccnc2Cl)nc2ccccc2c1=O	2.1	3.2	-5.5	-14.2
C=CCn1c(COc2ccccc2)nnc1SCC(=O)N/N=C/c1ccc(C)cc1	-17.8	-2.7	3.1	1.5
CCCC1CCC2(CC1)CCC2OC(=S)Nc1ccccc1Cl (stereo unspecified)	nt	-1.9	nt	-0.1
CN1C(=O)CSc2ccc(NC(=O)N3CCN(c4ccccn4)CC3)cc21	57.3*	2.0	3.6	0.8
O=C(Nc1ccccc1)c1cc([N+](=O)[O-])ccc1N1CCCCC1	-6.5	2.2	47.2	3.5
COc1ccc2cc1Oc1ccc(cc1)C[C@H]1c3c(cc(OC)c4c3Oc3c(ccc5c3[C@H](C2)N(C)CC5)O4)CCN1C	-20.9	nt	66.1*	nt
CCCCCN1CCCCC(NC(=O)C2CCCCC2)C1=O (stereo unspecified)	nt	-2.9	nt	-3.6
SMILES	Cardio protect	PLCg1 inh	FAS TE block	PLC-beta3 inh
CCOC(=O)C1=C(N)n2c(s/c(=C\c3ccncc3)c2=O)=C(C(=O)OCC)C1c1ccncc1 (stereo unspecified)	32.3	-0.1	-1.5	0.4
Cc1cc(N2CCOCC2)c2c(N)c(Br)cc(C)c2n1	51.6*	-30.7	-0.5	-38.5
Cc1nn(C(=O)N2CCOCC2)c(C)c1CN1C(=O)c2ccccc2C1=O	2.7	-1.4	-2.5	-2.7
CC(Oc1cccc(Br)c1)C(=O)NNC(=O)c1ccccn1 (stereo unspecified)	79.1*	nt	-5.5	nt
Cc1ccc(C(C(=O)NC2CCCC2)N(C(=O)Cc2cccs2)c2ccc3c(c2)OCCO3)cc1 (stereo unspecified)	9.5	2.2	60.9*	5.0
Cc1ccc(C(=O)OCC(=O)NCc2ccccc2)s1	-6.3	3.1	-5.2	1.4
C1CSC2(N1)C1CC3CC(C1)CC2C3 (stereo unspecified)	-0.5	0.6	-6.9	11.7*
CCCCCCCCCCCn1nnnc1N	-5.3	2.8	-5.7	2.7
O=c1oc(-c2ccccc2)nc2sc3c(c12)CCC3	-8.0	-26.2	41.3	-30.9
CCN(CC)CCNc1ncnc2c1sc1nc(N3CCOCC3)c3c(c12)CCCC3	-26.3	-110.5	1.4	-151.0
CC(C)C(=O)N1CCN(c2ccc(NC(=O)COc3ccccc3[N+](=O)[O-])cc2)CC1	72.0*	-14.0	-1.0	-3.8
CCOc1ccc2[nH]c(C(=O)N/N=C/c3ccccc3OC)cc2c1	22.4	-124.0	12.9	-175.4
Cc1ccc(S(=O)(=O)Nc2cccc(-c3ccc(N4CCCCCC4)nn3)c2)cc1C	-9.5	-6.2	38.8	-16.6
CC(=O)Oc1ccc(C(=O)OCC(=O)c2c(N)n(C)c(=O)n(C)c2=O)cc1OC(C)=O	65.4*	0.9	-1.4	-5.5
O=C(COc1cccc(F)c1)Nc1nc(-c2ccccn2)cs1	58.7*	-4.6	1.2	-11.8
COC(=O)[C@]12C[C@H](CC(=O)NCc3ccc(OC)c(OC)c3)C(=O)N(Cc3ccco3)C1=C[C@H](C1CCCC1)O[C@@H]2C	nt	-2.2	nt	-0.4
CC1(C)CC(=O)C2=C(C1)N(CCN1CCOCC1)C1=C(C(=O)CC(C)(C)C1)C2c1ccc(Cl)cc1	51.5*	-82.0	-2.7	-118.7
COc1ccc(OC)c(C(c2nnnn2CCc2ccccc2)N2CCN(c3ccccc3)CC2)c1 (stereo unspecified)	3.3	10.8*	26.3	2.8
O=C1N[C@H]2CC=C[C@H]2Nc2ccccc21	50.9*	-8.7	-6.9	-15.6
COc1ccccc1N(CC(=O)Nc1ccccc1C(=O)NC(C)C)S(C)(=O)=O	4.8	2.4	-7.0	2.5
O=C(O)c1ccccc1NS(=O)(=O)c1cccc(-n2sc3ccccc3c2=O)c1	64.0*	-5.9	-3.5	-21.2
O=c1c2ccccc2oc2nc(-c3ccco3)n(Cc3ccccc3)c(=O)c12	62.9*	0.6	0.2	-4.8
C[C@H](NC(=O)c1[nH]cnc1C(=O)N[C@@H](C)CO)c1ccccc1	-3.7	-0.9	-5.6	1.1
O=C(N/N=C/c1ccccn1)c1cc(-c2ccc(Cl)s2)[nH]n1	59.2*	4.7	-4.4	-2.0
Oc1ccc(C2CNCCc3c2cc(O)c(O)c3Cl)cc1 (stereo unspecified)	58.5*!	-5.7	2.0	-7.0
O=C(NCCN1CCN(c2ccccc2F)CC1)c1cccn2c(=O)c3ccccc3nc12	71.2*	-76.2	22.5	-96.7
Cc1ccc(-c2cc(C(=O)NN=Cc3cc(Br)ccc3O)[nH]n2)cc1C	nt	-8.9	nt	-20.2
COCCNC(=O)C1CCCN(C(=O)c2ccc(C(F)(F)F)nc2C)CC1 (stereo unspecified)	-0.7	-1.2	-4.3	2.7
C=CCN1C(=O)[C@@H](CC(=O)N2CCC(c3ccccc3)CC2)[C@]2(C(=O)OCC)CCCCC/C=C/12	nt	1.4	nt	2.1

Screening results (PubChem BioAssay)
